# From PubChem BioAssay AID1347076 (National Center for Advancing Translational Sciences (NCATS), 2019)
# About 13,000 (3.2%) of roughly 400,000 compounds were called active. Roughly 18% stayed inconclusive and do not appear here. This is one part of a sample in which actives are shown more often than they occur. Calls follow the shape of the dose curve; as a rule, active = well fitted cell-killing curve with a large enough effect; inconclusive = small, poorly fitted or top-dose-only effect, or effect the other way; inactive = flat fitted curve, though single readings scatter.
# Assay: qHTS assay for MDR1-selective chemotherapeutics: Primary screen using the drug-selected MDR subline cells KB-V1; also: nearly all actives have a fitted effect of over 60% in size
# Settings: KB-V1 MDR cells viability, CellTiter-Glo, 72 h; series mostly up to 46.1 µM; activity change, negative = cytotoxicity: at the top concentration
# Procedure, shortened: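 Readout: CellTiter-Glo luminescence, 10 min after addition. Cells: KB-V1 MDR subline, 72 h at 37 degrees C with compound. Analysis: corrected, normalized data fitted to concentration-effect curves.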
# % is scaled to controls: 0 for no effect and ±100 for the full control effect; potency is read from the fitted curve at half-maximal effect.
Structure (SMILES),"activity change, negative = cytotoxicity",Potency
Cc1ccc(Cl)cc1N1CCN(C(=O)C2CCC(CNS(=O)(=O)c3cccs3)CC2)CC1 (configuration not stated),–,10.3 µM (active)
CC1=C(C(=O)Nc2ccccc2Cl)C(c2cccs2)n2ncnc2N1 (configuration not stated),-6.43% (inactive),–
CCC(CC)C(=O)N1CCc2cc(OC)c(OC)cc2C1COc1ccc(F)cc1 (configuration not stated),-17% (inactive),–
CCn1c(Cc2ccccc2)nnc1SCC(=O)Nc1ccccc1,–,20.6 µM (active)
CCc1ccc(C(CNc2nc(C(F)(F)F)nc3ccccc23)N(C)C)cc1 (configuration not stated),–,16.4 µM (active)
Cc1ccc(NC(=O)Cn2cnc3nc4c(cc3c2=O)CCCC4)cc1Cl,-1.83% (inactive),–
COc1cccc(NC(=O)Nc2ccc3c(c2)N(C)C(=O)c2ccccc2S3)c1,-27% (inactive),–
CC(Sc1nnc(C2CC2)n1C1CC1)C(=O)Nc1ccc(C(N)=O)cc1 (configuration not stated),6.16% (inactive),–
CSc1ncccc1C(=O)N1CCCC(Nc2ccc(F)c(F)c2)C1 (configuration not stated),0.526% (inactive),–
Cc1ccc(C(=O)NNC(=O)OC(C)(C)C)c(Cl)c1,15.5% (inactive),–
O=C(c1ccc2c(c1)N(Cc1ccccc1F)C(=O)c1ccccc1S2(=O)=O)N1CCOCC1,-15.2% (inactive),–
Cc1cc2c(cc1C)N1C(=O)c3cc4ccccc4cc3NC(=O)C1C(=O)N2 (configuration not stated),18.4% (inactive),–
CN(NC(=O)c1ccccc1)c1nc2ccccc2nc1C(F)(F)F,–,4.61 µM (active)
CC(=O)c1ccc(NC(=O)c2cc(-c3cccs3)on2)cc1,-21.1% (inactive),–
O=C(CSc1nc2ccccc2c(=O)n1-c1ccc(F)cc1)NC1CC1,-24.6% (inactive),–
CC1CCN(Cc2nc(-c3ccc(Cl)cc3)no2)CC1,0.287% (inactive),–
COc1ccccc1CCNC(=O)c1cnccn1,–,16.4 µM (active)
O=C(Nc1ccc(Br)cn1)c1ccc([N+](=O)[O-])o1,-28.8% (inactive),–
COc1cc(CNCCSc2nnnn2C)ccc1OCc1ccc(Cl)cc1Cl,0% (inactive),–
COc1ccc(CC(N)c2csc(NC(=O)Cc3ccccc3)n2)cc1 (configuration not stated),2.07% (inactive),–
O=C(Nc1ccc2nc(SCC(=O)N3CCc4ccccc43)sc2c1)c1ccccc1F,4.97% (inactive),–
O=[N+]([O-])c1ccc(CN2CC(N3CC=CC3)CS2(=O)=O)cc1 (configuration not stated),-6.04% (inactive),–
COc1ccc(-c2csc(C(O)c3cccc(Cl)c3)n2)cn1 (configuration not stated),-5.18% (inactive),–

Structure (SMILES),"activity change, negative = cytotoxicity",Potency
O=C(COC(=O)Cc1ccc(Cl)cc1Cl)NCc1ccco1,12.7% (inactive),–
O=S(=O)(NCc1ccc(Cl)cc1Cl)c1cccs1,-2.09% (inactive),–
COc1cccc(CNC(=O)C(NS(=O)(=O)c2ccc3nc(C)sc3c2)C(C)C)c1 (configuration not stated),-18.7% (inactive),–
CC(OC(=O)c1cccnc1Cl)C(=O)NC1CCCCC1 (configuration not stated),2.47% (inactive),–
O=C(c1cccs1)C1C(c2ccc(Br)cc2)NC(=S)NC1(O)C(F)(F)F (configuration not stated),–,20.6 µM (active)
CCCCN1C(=O)C(CC(=O)NC(c2ccccc2)c2ccccc2)CC(C(=O)N2CCOCC2)=C1C (configuration not stated),-12.8% (inactive),–
CC(C)(C)C(=O)c1c(N)[nH]c(C(=O)c2ccccc2)c1-c1ccc(F)cc1,-12.2% (inactive),–
Cc1ccc(Nc2c3c(nc4ccccc24)CCC3)cc1,–,5.8 µM (active)
CCOC(=O)c1c(-c2cccc(C)c2)csc1NC(=O)c1c(-c2ccccc2)noc1C,–,11.6 µM (active)
CCCC(=O)N1CCC1(C)C(=O)Nc1ccc(-n2cncn2)cc1 (configuration not stated),5.17% (inactive),–
Cc1ccc(C)c(N2CCN(C(=O)CCCCCn3c(=S)[nH]c4ccc(N5CCOCC5)cc4c3=O)CC2)c1,-24.5% (inactive),–
CC(=O)Nc1cccc(-c2csc(Nc3cccc(C)n3)n2)c1,–,20.6 µM (active)
OC[C@@H]1O[C@H](n2cnc3c(SCc4ccccc4)ncnc32)[C@H](O)[C@H]1O,0% (inactive),–
O=C(CSc1nc2ccccc2c(=O)n1CCCO)NC1CC1,5.65% (inactive),–
CC(C)(C)N1C(=O)c2c(C(=O)OCc3ccccc3)[nH]c(-c3ccccc3)c2C1=O,0.678% (inactive),–
Cc1cccc(C(=O)N[C@H](C(=O)NCc2cccs2)C(C)C)c1,–,9.2 µM (active)
O=C(NCCc1csc(-c2ccccc2)n1)c1ccccc1F,–,20.6 µM (active)
Fc1ccc(N2CCN(Cc3cnc(Oc4ccc(Br)cc4)s3)CC2)cc1,0% (inactive),–
COc1ccccc1N1CCN(Cc2ccc(OC)c3ccccc23)CC1,–,16.4 µM (active)
O=S(=O)(c1ccccc1)N1CCc2ccccc21,-0.951% (inactive),–
COc1cc(NS(=O)(=O)c2ccc(NC(C)=O)cc2)cc(OC)c1,-3.57% (inactive),–
COc1cccc(Cn2cc(/C=N/NC(=O)c3cc(O)cc(O)c3)c3ccccc32)c1,-23.7% (inactive),–
CC(C)(C)Cc1c(C2CCCCC2)nc2ccc(Br)cn12,11% (inactive),–

Structure (SMILES),"activity change, negative = cytotoxicity",Potency
Cc1cccc(NC(=O)c2ccc(OCC(=O)NCc3ccccc3)cc2)c1C,–,14.6 µM (active)
O=C(CS(=O)(=O)c1cccc2nsnc12)N1CCN(c2cccc(Cl)c2)CC1,0% (inactive),–
CCN(CC)S(=O)(=O)c1ccc2c(c1)c(=O)c(C(=O)N1CCN(c3cccc(Cl)c3)CC1)cn2C,21.8% (inactive),–
CCOC(=O)N/N=C/c1cn(Cc2ccccc2Cl)c2ccccc12,–,5.8 µM (active)
COC(=O)c1c(NC(=O)CN(c2ccc(C)c(C)c2)S(C)(=O)=O)sc2c1CCCC2,14.3% (inactive),–
CCC(=O)N1CCc2cc(S(=O)(=O)NC(CC(C)C)C(=O)NCCc3cccc(C)c3)ccc21 (configuration not stated),4.3% (inactive),–
COc1cc2nc(NCC(C)c3ccccc3)n3nc(-c4ccccc4)nc3c2cc1OC (configuration not stated),-3.41% (inactive),–
CCOC(=O)N1CCN(C(=O)c2ccc3c(c2)N(Cc2ccc(C)cc2)CCS3)CC1,–,3.26 µM (active)
CC(=O)NC(c1ccccc1)c1nc(-c2cccc(C(C)C)c2)cs1 (configuration not stated),-17.7% (inactive),–
CC(C)(C)OC(=O)N1CCN(C(=O)c2[nH]c(C(F)(F)F)nc2-c2ccccc2)CC1,-14.6% (inactive),–
CCc1nc2ccc(C(=O)NCc3ccc(OC)cc3)cn2c1N(CC)Cc1cccc(Br)c1,-14.4% (inactive),–
O=S(=O)(c1ccc2c(c1)OCCO2)N1CCc2ccccc21,0% (inactive),–
Oc1ccccc1N1CCN(c2ncnc3sc(-c4ccccc4)cc23)CC1,2.18% (inactive),–
CN(C)C(CNC(=O)c1cc(Br)c(Br)s1)c1ccco1 (configuration not stated),10.7% (inactive),–
CCOC(=O)c1cccc(NC(=O)C(Cc2ccccc2)NS(=O)(=O)c2cccc3nsnc23)c1 (configuration not stated),-8.85% (inactive),–
CCc1ccc(S(=O)(=O)N/N=C\c2ccc([N+](=O)[O-])o2)cc1,7.82% (inactive),–
CCOc1ccc(CCN2C(=O)C(=O)N([C@@H](Cc3ccc(O)cc3)CN3CCC[C@H]3CN3C(=O)C(=O)NC[C@@H]3CC(C)C)C[C@@H]2Cc2ccccc2)cc1,-3.43% (inactive),–
COc1c(Cl)cc(Cl)cc1C(=O)Nc1cccc2cccnc12,-0.513% (inactive),–
O=C(NCc1ccccc1)C(c1ccc(F)cc1)N1CCN(C(=O)C2CCCO2)CC1 (configuration not stated),-9.25% (inactive),–
COc1ccc(/C=C(\NC(=O)c2ccc(OC)c(OC)c2)C(=O)NCCc2c[nH]c3ccccc23)cc1,-26.9% (inactive),–
O=c1ccc(S(=O)(=O)N2CCCC2)cn1Cc1nc(-c2ccccc2)no1,-17.4% (inactive),–
